Each sequence was assayed against HOXA6 (assay: pooled miR-30 sensor sort-seq; sequence = guide strand). Settings: shRNA.
Work on TGTACTTCCGGTCGGCGCCTTC yielded a sensor-assay potency score (higher = more potent) of -0.845. For ATTGATGAGCTTGTTTTCCTTT, the sensor-assay potency score (higher = more potent) was 0.0267. TTGATGAGCTTGTTTTCCTTTT showed a sensor-assay potency score (higher = more potent) of -0.78.

The sequences below were run against HOXD12 in the same assay as above. Settings: shRNA.
TGGAGAAGTAGAAAGAGTCTGG showed a sensor-assay potency score (higher = more potent) of -0.0412. Sequence TAGGGTTTCCGCTTCTTGCGGG has a sensor-assay potency score (higher = more potent) of -0.0363. TTTGACTTGCTGGTCGCTGAGG was tested, and the sensor-assay potency score (higher = more potent) was -0.827. For TTGGTGTCGTCCTTGAAGCCAG, the sensor-assay potency score (higher = more potent) was -0.854. Sequence TGTCATGTTCAAGTTGAGCGGG has a sensor-assay potency score (higher = more potent) of -0.623. TTGCTGGTCGCTGAGGTTCAGC was tested, and the sensor-assay potency score (higher = more potent) was -1.6. TTGACTTGCTGGTCGCTGAGGT showed a sensor-assay potency score (higher = more potent) of 0.586. TTAGCCTGCTCTTCGGGTCCGT was tested, and the sensor-assay potency score (higher = more potent) was -0.755. For TATTGGACAATTCCTTGCGTTT, the sensor-assay potency score (higher = more potent) was -1.31. In the case of ATTTTGACTTGCTGGTCGCTGA, the sensor-assay potency score (higher = more potent) is reported as -0.889.

The sequences below were run against HOXD4 in the same assay as above. Settings: shRNA.
In the case of TAAAATGAAATTCTTTTTCCAG, the sensor-assay potency score (higher = more potent) is reported as -0.413. For TAGGACTTGCTGCCGGGTGTAG, the sensor-assay potency score (higher = more potent) was -1.46. TCGGACTGACTGTAGGCCCGGG showed a sensor-assay potency score (higher = more potent) of -0.239. TAGTGTTGGGCAGCTTATGATC gave a sensor-assay potency score (higher = more potent) of -1.61. Sequence TTATGTTCTCAGTAGCTCCTGC has a sensor-assay potency score (higher = more potent) of 0.0954. For TGCACCTTCTTCATCCAGGGGT, the sensor-assay potency score (higher = more potent) was -0.0453. ATGATCTTTTTTCCACTTCATC showed a sensor-assay potency score (higher = more potent) of -1.7. Work on TTCTTTTTCCAGTTCTAGGACT yielded a sensor-assay potency score (higher = more potent) of -0.804. TTTTTCCAGTTCTAGGACTTGC was tested, and the sensor-assay potency score (higher = more potent) was -0.495. TTATGATCTTTTTTCCACTTCA was tested, and the sensor-assay potency score (higher = more potent) was -0.3. TTGGGGTCCACATACTTGGAGT showed a sensor-assay potency score (higher = more potent) of -0.994.

Each sequence was assayed against HP1BP3 in the same assay as above. Settings: shRNA.
Work on TTCTTCTGCAACCTTCTCTTAG yielded a sensor-assay potency score (higher = more potent) of -0.784. With TAAGATTGCATCCATCTTGGGA the sensor-assay potency score (higher = more potent) was -0.272. With TTCTGAACCACAACAAAACTTC the sensor-assay potency score (higher = more potent) was -0.196. For TAGACTGATCTTTCTCATCCTT, the sensor-assay potency score (higher = more potent) was 0.288. For TCTTCGGAAACAGAACTCCTGG, the sensor-assay potency score (higher = more potent) was -0.507. Work on TTGATTTCTGAACCACAACAAA yielded a sensor-assay potency score (higher = more potent) of -1.61. Work on TTTTCGAATAGCAACCACTGAT yielded a sensor-assay potency score (higher = more potent) of -0.782. With TACTGAGACACATATTTCCTGA the sensor-assay potency score (higher = more potent) was -0.347. TATCTTCTACCTTCTCACCTAA showed a sensor-assay potency score (higher = more potent) of -0.313. For TTCGGAAACAGAACTCCTGGGC, the sensor-assay potency score (higher = more potent) was 0.0322. TTCCTCTGAACTTATGTCTGGT gave a sensor-assay potency score (higher = more potent) of 0.357.

The sequences below were run against HPD in the same assay as above. Settings: shRNA.
In the case of AAACTTGTCTTGCTCTACCCAG, the sensor-assay potency score (higher = more potent) is reported as -0.591. Sequence TTTGGTGAAGATCTGCAGGAGG has a sensor-assay potency score (higher = more potent) of -0.36. TTTCTCGTCGTAGTCCACCAGG showed a sensor-assay potency score (higher = more potent) of -0.901. AACTTGTCTTGCTCTACCCAGG showed a sensor-assay potency score (higher = more potent) of -0.858. TATTCCGTGTGCACCTGCGTGT was tested, and the sensor-assay potency score (higher = more potent) was -0.504.

Reference: the OligoGym collection
